From PubChem BioAssay AID588855 (National Center for Advancing Translational Sciences (NCATS), 2011)
About 5,000 (1.2%) of roughly 410,000 compounds were called active. Not shown: some 13% with an inconclusive outcome. The call rests on the fitted dose curve; in most records, active means well fitted inhibition curve with a large enough effect; inconclusive means small, poorly fitted or top-dose-only effect; inactive means no such curve, though single readings can be large or run the other way. Many of the other results were omitted from the sample, so actives are more common in it than they were.

Experiment: qHTS for Inhibitors of TGF-b; further: nearly all actives have a fitted effect of over 65% in size
Conditions: HepG2 CAGA-GFP TGF-b/SMAD3 reporter, GFP fluorescence, 18 h, TGF-beta stimulated, 500 pg/mL final; series mostly up to 46.1 µM; activity, negative = inhibition: at the top concentration
Description: TGF-b is a main component in the TGF-b signaling pathway which plays diverse roles in cellular and development pathways. TGF-b is the mediated by the transcription factors Smads. Although the Smad-dependent pathway is the primary canonical TGF-b signaling node, TGF-b1 can also activate alternative signaling pathways, including those involving MAPK (ERK, JNK and p38). This interaction may mediate or enhance Smad-dependent responses, or can exert Smad-independent effects. The complexity of this signaling cascade allows the TGF-b superfamily to perform unique, overlapping or redundant functions. We believe that targeting the TGF-beta pathway at the Smad-transcription factor level may eliminate the consequences of disrupting the entire pathway and offer specificity without affecting other signaling pathways. Smad3 is the primary transducer of TGF-b's signals and Smad3 regulates many functions attributed to TGF-b signaling. We hypothesize that Smad3 inhibitors will selectively eliminate Smad3-specific TGF-beta signals without undesired off-target effects. We aim to identify Smad3-small molecule antagonists using a quantitative high throughput screening (qHTS) approach.
A high-throughput assay was developed to screen the NIH Molecular Libraries Small Molecule Repository (MLSMR). This is a cell based assay, where TGF-b is tagged with GFP. A counterscreen is run that looks at cytotoxicity (please see summary AID).
MH087449NIH Chemical Genomics Center [NCGC]
NIH Molecular Libraries Probe Centers Network [MLPCN]
Assay Submitter (PI): Sushil Rane, National Institute of […]
Suspensions of trypsinized HEPG2 CAGA-GFP cells were dispensed into white, tissue culture-treated, solid 1536-well plates at 5uL/well (1000 cells/well final concentration) in DMEM medium supplemented with 1% FBS. Plates were incubated at 37 degrees C for 2 hours, after which 23 nL of compounds or DMSO were delivered to each well using a pin tool. One uL of recombinant TGF-beta in DMEM (1% FBS) was then dispensed (500 pg/mL final concentration), and plates were incubated at 37 degrees C for 18 hours. The plates were measured on an Acumen eX3 Explorer plate reader for GFP fluorescence (ex488/em500-530). GFP values were calculated by determining the mean GFP fluorescence of individual cells, and compiling these values for each well to determine a total well GFP signal. The %Activity was determined from the corrected fluorescence values. A titration of the known TGF-B inhibitor SB431542 was included to monitor plate performance, while unstimulated HEPG2 (-TGF-B) control wells were used to normalize %Activity of identified inhibitors; unstimulated wells corresponded to 100%Activity (full inhibition), while stimulated cell controls (+DMSO) were used to normalize 0%Activity (no inhibition).
Concentration-response curves were fitted to the signals arising from the resulting fluorescence. The concentration-effect curves were then classified based on curve quality (r2), response magnitude and degree of measured activity, and compounds were subsequently categorized based on their curve class.
Potency means the concentration at half of the fitted maximal effect.

Potency, active:
CC(C)CC[n+]1ccn(C2=C([O-])c3ccccc3C(=O)/C2=N\S(=O)(=O)c2ccccc2)c1 3.16 µM, Oc1cccc2cc(-c3ccncc3)cnc12 3.55 µM, Cc1cccc2sc(N(CCCN(C)C)C(=O)CCS(=O)(=O)c3ccccc3)nc12 3.16 µM, COc1cccc2sc(N(CCCN(C)C)C(=O)CCS(=O)(=O)c3ccccc3)nc12 1.12 µM, Cc1ccc(NC(=O)CSc2cccc3cccnc23)c(C)c1 14.1 µM, Cc1oc2c(c1C(=O)N1CCOCC1)C(=O)c1ccccc1C2=O 4.47 µM

activity, negative = inhibition, inactive:
CCCCN(CC)C(=O)c1c[nH]c2ccc(S(=O)(=O)Nc3cccc(OC)c3)cc2c1=O 2.08%, O=C(Nc1cccc(NC(=O)c2ccccc2[N+](=O)[O-])c1)c1ccccc1Cl -13.8%, O=C(CC(NCc1cccnc1)C(=O)O)Nc1ccc(O)cc1 (stereo unspecified) 3.04%, Fc1ccc(-c2ccc(NCCN3CCOCC3)nn2)cc1 0.307%, COC(=O)c1ccc2nc(-c3ccc(Cl)cc3)c(Cc3cccc(F)c3)n2c1 -13.1%, Cc1cc(C)cc(NC(=O)CSc2oc(-c3ccccc3)nc2S(=O)(=O)c2ccc(Cl)cc2)c1 4.95%, Nc1ncnc2nnsc12 9.53%, Cc1ccccc1C(=O)N(Cc1ccc(N(C)C)cc1)CC1CCCO1 (stereo unspecified) -0.952%, CC1CC(C)CN(CCOc2cccc3ccccc23)C1 (stereo unspecified) -4.16%, Cc1ccc(C(=O)/C=C/Nc2ccc(S(=O)(=O)Nc3onc(C)c3C)cc2)cc1 0%, COc1ccc(CCNC(=O)c2ccc(CSCc3ccc(C)cc3)o2)cc1OC -16.2%, COc1cc(C(=O)CCc2ccc3c(c2)OCO3)cc(OC)c1OC 5.53%, COc1ccc(OCCNS(=O)(=O)Cc2ccccc2)cc1 -7.8%, COc1ccccc1NC(=O)CC(NCCN(C)C)C(=O)O (stereo unspecified) 15.1%, COc1ccc(-n2c(=O)c3ccccc3n(Cc3ccccc3Cl)c2=O)cc1 -14.6%, Cc1nn(CC(=O)NCCc2ccccc2)c(=O)c2c1sc1ccccc12 -17.8%, Cc1ccc(C(=O)Nc2ccc(C(=O)O)cc2)cc1S(=O)(=O)Nc1ccccc1 -13.1%, CCCCN(C)S(=O)(=O)c1ccc(C(=O)Nc2sc3c(c2C(N)=O)CC(C)(C)NC3(C)C)cc1 -1.07%, COC(=O)c1ccc(C2CC(=O)Nc3cc(OC)c(OC)cc32)cc1 (stereo unspecified) 7.58%, Cc1ccc(NC(=O)C(Cc2ccccc2)NS(=O)(=O)c2ccc3c(c2)oc(=O)n3C)cc1C (stereo unspecified) -20%
